Values joined by “and” are separate entries in the source; they are usually repeats but may differ in a detail not shown here. Identical values can stand only once. The panel holds about 83,000 compounds, 20% with a hit somewhere; the sample as a whole holds those more often.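 Negative percent growth values reflect cell death: -40 means 40% of the cells present at the start died, and -100 means all died.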 Values without a mark were called inactive. Active and inactive are the calls of the source. How the source made its calls: active means growth percent below 10; inactive means the rest.

This test deals with HL-60(TB) leukemia. Description: NCI-60 one-dose screen, 48 h (100 = growth as untreated, 0 = no growth, -100 = all killed). To be noted: 10 µM unless noted.
`COc1c(F)ccc(C(=O)Nc2ccc3nc(NC(=O)C4CCCN(S(=O)(=O)c5cccc(Cl)c5)C4)sc3c2)c1F` (stereo not given): the growth is 76.8%.
Under `N#Cc1cc(-c2ccc3ncnc(N4CCc5cc(F)c(Cl)cc54)c3c2)cnc1N` stands 36.1%; under `Cn1cc(-c2cc(N)n3nc(-c4cn(C)c5ncc(Br)cc45)cc3n2)c2cc(Br)cnc21`, -71.2% (active).
For `CC(=O)/C=C/c1cccc2c1C(=O)NC(C)(c1cc3cc(Br)ccc3oc1=O)N2` (stereo not given), the growth was -29.3% (active).
To `Cn1cc(-c2nnc(N)nc2-c2c[nH]c3ccccc23)c2cccnc21` belongs 13.5%.
Under `C=C1CCC2C3(C)COC(c4ccc(F)cc4)OC3CCC2(C)C1CC(O)C1=CCOC1=O` (stereo not given) stands 35.9%; under `CN(C)CCOc1ccc(C(=O)C2[C@H](c3ccc(Cl)cc3)[C@@H](c3ccccc3)NC23C(=O)Nc2ccccc23)cc1` (stereo not given in full), 35.1%.
Under `O=C(NC(=S)N1CCN(c2ncnc3c2cnn3-c2ccccc2)CC1)c1ccc(Cl)cc1` stands 95.5%.
`Cc1cc(C(NC(=O)C2CC3(CC(Nc4cccc5c4C(=O)N(C4CCC(=O)NC4=O)C5=O)C3)C2)c2ccc3c(c2)OC(F)(F)O3)c(O)c2ncccc12` (stereo not given): the growth was -16.4% (active).
To `O=C(/C=C/c1ccc(O)c(O)c1)NC1CCOC1O` (stereo not given) belongs 99.1%.
In the case of `Cc1ccc(-c2nc(Nc3ccccc3S(N)(=O)=O)c3ccccc3n2)cc1`, the growth was 81.1%.
Take `COC(OC)C1=C(C)OC(N)=C(C#N)C12C(=O)Nc1ccccc12` (stereo not given): the growth is 67.6%.
Under `COc1ccc2nc(Cl)c(-c3cc(-c4ccccc4)nc(=S)[nH]3)cc2c1` stands 19.6%; under `CCCN(CCC)S(=O)(=O)c1ccc(C(=O)O)cc1.CCCN(CCC)S(=O)(=O)c1ccc(C(=O)O)cc1.[Cl][Pt+2][Cl].[NH2-].[NH2-]`, -2.97% (active); under `O=C1CC(Sc2n[nH]c(-c3ccncc3)n2)C(=O)N1c1ccc(Br)cc1` (stereo not given), 101%.
Under `CC1(C)CC[C@]2(C(=O)Nc3ccc(F)cc3)CC[C@]3(C)C(=CCC4[C@@]5(C)C[C@@H](O)[C@H](O)[C@@](C)(CO)C5CC[C@]43C)C2C1` (stereo not given in full) stands -11.7% (active); under `COc1ccc2[nH]cc(-c3cc4nc(-c5cn(C)c6ncccc56)cc(N)n4n3)c2c1`, -35.4% (active); under `COc1cc2oc(-c3cccc(NC(=O)[C@H](CC(N)=O)NC(=O)OC(C)(C)C)c3)cc(=O)c2c(OC)c1OC`, 67.2%.
To `CCCCCCCCc1ccc(S(=O)(=O)Nc2ccc(CC)cc2C(=O)O)cc1` belongs 120%; to `COc1cc2c(c(OC)c1OC)C(=O)CC(c1cccc(NC(=O)[C@@H](N)CC(C)C)c1)O2` (stereo not given in full), 96.6%.
As to `CCOc1ccc(/C=N/NC(=O)Cn2nc(Cc3ccc(OC)cc3)c3onc(C)c3c2=O)cc1`, the growth is 57.5%.
On to `COc1ccc([C@H](C)Nc2nc(Cl)nc3ccccc23)cc1`, for which the growth was 7.64% (active).
To `CN(C)c1nc(NCCNS(=O)(=O)c2ccc(C(=O)/C=C/c3ccc(C(F)(F)F)cc3)cc2)nc(Nc2ccc(F)cc2)n1` belongs -21.8% (active); to `Cn1cc(-c2nc(N)nnc2-c2c[nH]c3ccc(Br)cc23)c2cc(Br)cnc21`, -35.8% (active).
To `CC1=C(C)C(=O)C(N2CCSCC2)=CC1=O` belongs 89.3%; to `Nc1nc(-c2ccccc2)c(N=Nc2ccc(Cl)cc2Cl)s1`, -31.7% (active).
Consider `COc1ccccc1C(=O)NNC(=O)CSc1nc2c(c(=O)[nH]1)CCCC2`, for which the growth is 100%.
Regarding `Cc1ccc(S(=O)(=O)c2nc(S(=O)(=O)c3ccc(C)cc3)c(Cl)s2)cc1`, the growth was 15.9%.
For `O=C(Nc1cccc(C(F)(F)F)c1)c1cncc(C#Cc2cnc3ccc(N4CCOCC4)nn23)c1`, the growth is -33% (active).
Take `O=C1Nc2ccccc2/C1=C/C(=O)c1cc2ccccc2oc1=O`: the growth was 102%.
To `N#Cc1ccc(-c2nn(-c3ccc(C(=O)O)cc3)cc2CNc2cccc(Br)c2)cc1` belongs 47%.
Under `Cc1ccc(C(=O)Nc2cc(-n3ccnc3C)cc(C(F)(F)F)c2)cc1C#Cc1cnc2cccnn12` stands -28.8% (active); under `CC(C)CCSc1nc(NC2CC2)c(C#N)c(-c2ccc(C(C)C)cc2)n1`, 80.4%.
To `N/N=C(\N)c1c(N)nc(=S)[nH]c1-c1ccc(Cl)cc1Cl` belongs 89.1%; to `Cc1ccc(C2CC(c3ccc(NC(=S)Nc4ccccc4)cc3)=NN2c2ccc(S(N)(=O)=O)cc2)cc1` (stereo not given), 8.89% (active).
Consider `CC(=O)Nc1cccc(-n2c(COc3ccc(Br)cc3)nc3ccccc32)c1`, for which the growth is 113% and 103%.
To `Nc1ccc(-c2ccc3ncnc(N4CCc5cc(F)c(Cl)cc54)c3c2)cn1` belongs 22.8%.
Regarding `O=C(Cn1c(-c2ccccc2)nc2ccccc21)N=Nc1c(O)[nH]c2ccc(Cl)cc12`, the growth is 57.2%.
Under `COc1ccc(NC(=O)N/N=C/c2c[nH]c3ccccc23)cc1` stands 1.79% (active); under `COc1ccc(/C=C/c2nc3ccccc3n3c(-c4cccc([N+](=O)[O-])c4)nnc23)cc1`, -49.3% (active).

These data come from PubChem BioAssay (NCI).
